According to ChEMBL document CHEMBL1157539, “Thousands of chemical starting points for antimalarial lead identification” (Nature, 2010):

Legend:
Assay type in all cases: functional
Plasmodium falciparum [1] = assay: GSK_TCMDC: Inhibition of Plasmodium falciparum 3D7 in whole red blood cells, using parasite LDH activity as an index of growth. Test compounds present at 2uM
Plasmodium falciparum [2] = assay: GSK_TCMDC: Inhibition of Plasmodium falciparum Dd2 in whole red blood cells, using parasite LDH activity as an index of growth. Test compounds present at 2uM
HepG2 = assay: GSK_TCMDC: Percent inhibition of human HepG2 cell line. Test compounds present at 10uM.

Row | Compound | Inhibition (Plasmodium falciparum [1]) | Inhibition (Plasmodium falciparum [2]) | Inhibition (HepG2)
1 | O=C(NC1CCCc2ccccc21)[C@@H]1CCCN1C(=O)c1ccc(O)c(-c2ccc(Cl)c(Cl)c2)c1 (some centres undefined) | 99% | 99% | 0%
2 | CC(C)(CC1CCCCC1)NC(=O)[C@H](CC1CCCCC1)Nc1ccc(C#N)c2ccccc12.O=C(O)C(F)(F)F | 98% | 52% | 14%
3 | Cn1cnc2c(Nc3ccncc3)nc(-c3ccc4ccccc4c3)nc21 | 96% | 66% | 55%
4 | OC[C@H](Nc1nc(C(Oc2ccccc2)c2ccccc2)nc2[nH]ncc12)c1ccccc1 (some centres undefined) | 98% | 45% | 0%
5 | COc1ccc(Br)cc1/C=C/C(=O)Nc1ccc(C2CCCN(C)C2)cc1.O=CO (centres undefined) | 100% | 35% | 18%
6 | O=C(c1cnn(-c2ccccc2)c1C(F)(F)F)N1CCN(c2ccnc3cc(Cl)ccc23)CC1 | 89% | 94% | 34%
7 | CC(C)(C)c1ccc(CNC(=O)c2ccc(-c3nc4ccc(Cl)cc4[nH]3)cc2)cc1 | 93% | 2% | 14%
8 | CNC(=O)Cc1ccc(C(=O)Nc2cccc(-c3cccc(-c4nc5cc(C(F)(F)F)ccc5[nH]4)c3)c2)cc1 | 95% | 37% | 40%
9 | Cl.OCC(CO)(CO)NCc1ccc2c3c(cccc13)-c1ccccc1-2 | 87% | 76% | 73%
10 | CC(C)N(CC(=O)c1ccc(O)c(C(=O)O)c1)Cc1ccccc1.Cl | 97% | 26% | 0%
11 | COc1ccc(C(=O)CCC(=O)N(Cc2ccc(-c3ccc(CNCc4cccnc4)cn3)cc2)C2CCN(Cc3ccccc3)CC2)cc1F.O=C(O)C(F)(F)F | 94% | 26% | 30%
12 | CC(C)(C)OC(=O)N[C@@H](Cc1ccccc1)C(=O)Nc1cccc(-c2cccc(NC(=O)[C@H](Cc3ccccc3)NC(=O)OC(C)(C)C)c2)c1 | 100% | 97% | 10%
13 | Cn1nc(-c2ccc(NC(=O)Nc3cc(C(F)(F)F)cc(C(F)(F)F)c3)c(F)c2)c2cnc(NCCN3CCOCC3)nc21.O=C(O)C(F)(F)F | 94% | 37% | 43%
14 | O=C(O)C(F)(F)F.O=c1cc(N2CCCNCC2)c(Cl)nn1Cc1ccc(NS(=O)(=O)c2ccc(Oc3ccccc3)cc2)cc1 | 98% | 0% | 0%
15 | COc1ccc(-c2nonc2NC(=O)c2cccc(C)c2)cc1OC | 97% | 8% | 24%
16 | Cc1cc(N[C@@H](Cc2ccccc2)C(=O)Nc2ccccc2)nc(Nc2ccccc2)n1.O=C(O)C(F)(F)F | 100% | 69% | 8%
17 | COC(=O)c1ccc2nc(-c3ccc(/C=C/C(=O)NCc4ccc(Cl)c(Cl)c4)cc3)[nH]c2c1 | 81% | 3% | 13%
18 | O=C(c1cccc(-c2cccc(-c3nc4ccccc4[nH]3)c2)c1)N1CCCCC1CN1CCC(O)C1 (centres undefined) | 100% | 56% | 66%
19 | CCCCCCCCc1c(C)nc(C)c(I)c1O | 91% | 77% | 5%
20 | O=C(Nc1cccc(-c2cccc(-c3nc4ccccc4[nH]3)c2)c1)c1csnn1 | 90% | 27% | 31%
21 | Cl.N=C(N)NN=C1C=Cc2cccc3cccc1c23 | 100% | 49% | 9%
22 | Cl.O=C(c1ccc(Cl)c(Cl)c1)N1CCc2c([nH]c3ccccc23)C1CN1CCCC1 (centres undefined) | 94% | 16% | 83%
23 | Cl.O=C(C=Cc1cccs1)N(CCCn1ccnc1)c1nc2ccc(F)cc2s1 | 98% | 28% | 0%
24 | COCCNC(=O)C1CCN(C(c2ccc(Cl)cc2)c2ccc(Cl)cc2)CC1 | 86% | 73% | 3%
25 | CN(C)C(=O)CC(=O)NCc1cccc(Cl)c1 | 99% | 3% | 4%
26 | COc1c(C)cc(I)cc1CNCCCNc1cc(=O)c2ccccc2[nH]1 | 84% | 0% | 0%
27 | NC(=O)c1cccc(C(=O)Nc2cccc(-c3csc(-c4nc5ccccc5[nH]4)c3)c2)c1 | 100% | 92% | 16%
28 | O=C(Nc1ccc([N+](=O)[O-])cc1O)Nc1ccccc1Oc1ccccc1 | 92% | 1% | 45%
